Test results published in PubChem BioAssay (EPA / NIEHS).
Values joined by “and” are separate entries in the source; they are usually repeats but may differ in a detail not shown here. Equal values may be shown once. Where a structure was tested more than once in an assay, its records may differ in their call. Active and inactive are the calls of the source. How the source made its calls: active means hit-call score of the fitted dose curve at least 0.9, where 1 is the maximum; inactive means score below 0.9.

What follows are compounds tested on Interferon-gamma inducible Protein 10 (IP10), CXCL10 (gene 3627) (assay: BSK_KF3CT_IP10: BioMAP Diversity Plus: KF3CT Assay for Interferon-gamma inducible Protein 10 (IP10) Biomarker Activity (AID 2283068)). Details: primary human keratinocytes with fibroblasts; actives raise or lower the signal.
Protocol: BSK_KF3CT is a cell-based, multiplexed-readout assay that uses keratinocytes and foreskin fibroblasts, a human skin primary cell co-culture, with measurements taken at 24 hours after chemical dosing in a 96-well plate.BSK_KF3CT_IP10 is an assay component measured in the BSK_KF3CT assay. It measures IP-10 antibody related to regulation of gene expression using ELISA technology.Data from the assay component BSK_KF3CT_IP10 was analyzed into 1 assay endpoint. This assay endpoint, BSK_KF3CT_IP10, was analyzed with bidirectional fitting relative to DMSO as the negative control and baseline of activity. Using a type of binding reporter, gain or loss-of-signal activity can be used to understand changes in the signaling as they relate to the gene CXCL10. Furthermore, this assay endpoint can be referred to as a primary readout, because this assay has produced multiple assay endpoints where this one serves a signaling function. To generalize the intended target to other relatable targets, this assay endpoint is annotated to the cytokine intended target family, where the subfamily is chemotactic factor.
The levels of cell surface (or secreted, indicated by the prefix "s") biomarker endpoints were measured by ELISA. Overt cytotoxicity to cells in confluent adherent cultures (all systems other than the BT system) was assessed by measuring total protein levels using sulforhodamine B (SRB) staining in parallel cultures at the time of biomarker measurements, indicated as SRB endpoints. For proliferation assays for adherent cell types, individual cell types are cultured at sub-confluence and relative cell numbers quantified by SRB staining at time points optimized for each system (48 h: 3C and CASM3C systems; 72 h: BT and HDF3CGF systems; 96 h: SAg system). SRB was performed by staining cells with 0.1% SRB after fixation with 10% TCA and reading wells at 560 nm.Viability and proliferation of PBMC (T cells) was quantified by Alamar Blue reduction for the SAg and BT systems. For PBMC viability (referred to as PBMC Cytotoxicity within the assay endpoint names), cells were plated (75,000/well in a 96-well plate) and then chemical samples added for 1 h before addition of activators, SEB and TSST-1 (20 ng/mL final concentration each). Cells were incubated for 90 h. Then, Alamar Blue (20 uL/well) (Invitrogen, Cat DAL1100) was added for 6 h, and the plates were read with a fluorescence microplate reader at 546/580 nm (excitation/emission). For PBMC proliferation, cells were plated and activated as above but incubated for only 16 h prior to addition of Alamar Blue. Plates were read after 6 h.

| Compound | AC50 | outcome |
| --- | --- | --- |
| N#Cc1nn(-c2c(Cl)cc(C(F)(F)F)cc2Cl)c(N)c1S(=O)C(F)(F)F (stereo not given) | 29.1 µM (active) |  |
| CC(C)(C)c1ccc(CSc2cnn(C(C)(C)C)c(=O)c2Cl)cc1 | 31.3 µM (active) |  |
| CC1COC(Cn2cncn2)(c2ccc(Oc3ccc(Cl)cc3)cc2Cl)O1 (stereo not given) | 34.7 µM (active) |  |
| COC(=O)c1ccccc1C(=O)OC |  | inactive |
| N#CC(CCc1ccc(Cl)cc1)(Cn1cncn1)c1ccccc1 (stereo not given) |  | inactive |
| C=CCC1=C(C)C(OC(=O)C2C(C=C(C)C)C2(C)C)CC1=O (stereo not given) | 35 µM (active) and 31 µM (active) and 29.2 µM (active) | inactive |
| COc1nc(C)nc(NC(=O)NS(=O)(=O)c2ccccc2Cl)n1 | 0.148 µM (active) | inactive |
| CCOC(=O)CC(SP(=S)(OC)OC)C(=O)OCC (stereo not given) |  | inactive |
| Cc1cc(Cl)ccc1OCC(=O)O |  | inactive |
| O=C(O)c1nc(Cl)ccc1Cl | 0.147 µM (active) | inactive |
| O=C(Nc1ccccc1)Nc1ccnc(Cl)c1 |  | inactive |
| CCc1nn(C)c(C(=O)NCc2ccc(C(C)(C)C)cc2)c1Cl | 18.7 µM (active) |  |
| CNC(=S)S | 20.7 µM (active) |  |
| CS/C(C)=N/OC(=O)N(C)SN(C)C(=O)O/N=C(\C)SC | 12.4 µM (active) |  |
| Fc1ccc(Oc2ccnc3cc(Cl)cc(Cl)c23)cc1 | 17.9 µM (active) |  |
| CC(C)Oc1cc(-n2nc(C(C)(C)C)oc2=O)c(Cl)cc1Cl | 14.9 µM (active) |  |
| CC(C)C1(C)N=C(c2nc3ccccc3cc2C(=O)O)NC1=O (stereo not given) |  | inactive |
| CCCCNC(=O)OCC#CI | 33.2 µM (active) and 11.9 µM (active) |  |

| Compound | AC50 | outcome |
| --- | --- | --- |
| CCNc1nc(Cl)nc(NCC)n1 |  | inactive |
| CCOc1cc(Oc2ccc(C(F)(F)F)cc2Cl)ccc1[N+](=O)[O-] |  | inactive |
| CC1=C(C(=O)Nc2ccccc2)SCCO1 |  | inactive |
| CCOP(=S)(OCC)SCn1c(=O)oc2cc(Cl)ccc21 |  | inactive |
| CN(C)C(=S)SSC(=S)N(C)C | 6.1 µM (active) |  |
| O=C(O)COc1nc(Cl)c(Cl)cc1Cl |  | inactive |
| CCCN(CCC)c1c([N+](=O)[O-])cc(S(N)(=O)=O)cc1[N+](=O)[O-] |  | inactive |
| COc1cnc(OC)n2nc(NS(=O)(=O)c3c(OCC(F)F)cccc3C(F)(F)F)nc12 | 34.2 µM (active) | inactive |
| C=CCC1=C(C)[C@@H](OC(=O)[C@@H]2[C@@H](C=C(C)C)C2(C)C)CC1=O |  | inactive |
| COC(=O)C(C)Oc1ccc(Oc2ccc(Cl)cc2Cl)cc1 (stereo not given) | 25.4 µM (active) and 20 µM (active) | inactive |
| COC(=O)C=C(C)OP(=O)(OC)OC |  | inactive |
| CC(Oc1ccc(Cl)cc1Cl)C(=O)O (stereo not given) |  | inactive |
| CCCCC(CC)COC(=O)c1ccccc1C(=O)OCC(CC)CCCC (stereo not given) | 15.1 µM (active) |  |
| CCNc1nc(Cl)nc(NC(C)C)n1 | 0.148 µM (active) |  |
| COP(=S)(OC)Oc1nc(Cl)c(Cl)cc1Cl |  | inactive |
| CNC(=O)ON=CC(C)(C)SC | 0.428 µM (active) |  |
| CCCC1COC(Cn2cncn2)(c2ccc(Cl)cc2Cl)O1 (stereo not given) |  | inactive |
